Source: PubChem BioAssay (Paczesny and Yang Labs, IUPUI and University of Michigan)
Shown is part of a subset that was picked to be rich in hits.
ST2 inh: IL1RL1 inhibition; Q01638; AlphaLISA ST2-Fc/biotin-IL-33 interaction, 1 h; inhibition, % for hits at 17 µM; 78,000 compounds, 2.3% hits; in the data active = inhibition above about 30%
Target sequence (Q01638 whole entry, looked up): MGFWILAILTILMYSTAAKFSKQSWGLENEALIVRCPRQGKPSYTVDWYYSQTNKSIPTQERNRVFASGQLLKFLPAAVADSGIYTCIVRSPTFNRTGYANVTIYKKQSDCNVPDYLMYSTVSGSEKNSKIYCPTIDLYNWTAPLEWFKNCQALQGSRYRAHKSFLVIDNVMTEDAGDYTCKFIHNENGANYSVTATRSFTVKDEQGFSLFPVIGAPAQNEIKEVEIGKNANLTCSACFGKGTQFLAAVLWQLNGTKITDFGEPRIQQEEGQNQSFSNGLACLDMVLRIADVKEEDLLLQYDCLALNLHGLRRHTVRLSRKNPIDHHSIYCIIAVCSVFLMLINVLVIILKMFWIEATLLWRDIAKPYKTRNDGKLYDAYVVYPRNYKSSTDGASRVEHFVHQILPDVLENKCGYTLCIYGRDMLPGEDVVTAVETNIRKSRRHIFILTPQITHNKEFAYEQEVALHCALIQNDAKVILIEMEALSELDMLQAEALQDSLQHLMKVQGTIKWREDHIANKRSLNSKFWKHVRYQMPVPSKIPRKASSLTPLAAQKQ
An asterisk follows results filed as active; i = inactive.

SMILES	ST2 inh
COc1cc(/C(C#N)=C/c2ccccc2F)c([N+](=O)[O-])cc1OC	i
CN1C(=O)C(CC(=O)NCCc2ccccn2)(Cc2ccccc2)c2ccccc21 (centres undefined)	i
O=C(CN1C(=O)/C(=C\c2ccc(Cl)cc2)Sc2ccccc21)N1CCCCC1	41.0%*
O=C(Nc1nonc1-c1nc2ccccc2[nH]1)c1ccccc1Cl	32.0%*
CCOc1ccccc1N1C(=O)[C@H]2C3c4ccccc4C(CO)(c4ccccc43)[C@H]2C1=O	i
CSCCC(NC(=O)C1CCC(C)CC1)C(=O)Nc1ccncc1 (centres undefined)	i
CCc1nnsc1C(=O)N1CCC(=O)N(CC2CC2)C(C(C)C)C1 (centres undefined)	i
CN1CCN(CCCOc2ccc(C(C)(C)c3ccccc3)cc2)CC1	i
CCNC(=O)O[C@@H]1CO[C@H]2[C@@H]1OC[C@@H]2NC(=O)Nc1ccc(C(C)C)cc1	i
COc1cc(C=O)ccc1OCCOc1ccc(Br)cc1Cl	i
Cc1c(Cl)cccc1N1C(=O)C2CC=CCC2C1=O (centres undefined)	i
O=C(NC1CCCCCC1)c1ccc(NC2=NC3CS(=O)(=O)CC3S2)cc1 (centres undefined)	i
O=C(Nc1ccc(Cc2ccncc2)cc1)c1ccc([N+](=O)[O-])cc1Cl	i
Cc1nn(C)c(C)c1-c1ccnc(NCC2COCCO2)n1 (centres undefined)	i
Cc1cc(C)c(C(=O)N2CCC(n3cc(C4CC4)nn3)CC2)cc1C	i
Cc1ccc(/C=C(/C#N)c2nc(-c3ccc(Br)cc3)cs2)o1	52.0%*
CCN(C)c1ccc(/C=C2/C(=O)NN(c3cccc(Br)c3)C2=O)cc1	39.0%*
COc1ccc(/C=C/C(=O)Nc2ccccc2C(=O)O)cc1OC	i
CCCCn1c(=N)n(CC(=O)OCC)c2ccccc21	i
CN(C)c1ccc(NC(=O)CCC2CCCCC2)cc1	67.0%*
Cc1cccc(N=c2oc3ccc(Br)cc3cc2C(N)=O)c1	i
NC(=O)c1ccc(C(=O)c2ccc([N+](=O)[O-])cc2)cc1	i
CC1=C(Cl)c2ccc(C)cc2S1(=O)=O	i
CC(=O)N1CCN=C1SCc1cc(C)ccc1C	i
Cc1nc2ccccc2c2oc(C(=O)Nc3ccc(F)c(Cl)c3)cc12	i
SMILES	ST2 inh
O=C1Oc2cc(O)cc(O)c2C(c2ccc(O)cc2)C1C1C(=O)Oc2c(O)c(O)c(O)c(O)c2C1c1ccc(O)cc1 (centres undefined)	i
COc1ccc(S(=O)(=O)Nc2cccc(C(C)=O)c2)cc1	i
CCOC(=O)C1C(=O)C=C(c2ccco2)CC1c1cccs1 (centres undefined)	i
COc1ccccc1NS(=O)(=O)c1ccc2c(c1)c(=O)n(C)c(=O)n2C	i
COc1ccc(C=Nc2sc3c(c2C#N)CCCC3)cc1[N+](=O)[O-]	i
CCC(C)c1ccc(OCCCCN2CCN(C)CC2)cc1 (centres undefined)	39.0%*
C=CCn1c(=O)[nH]c2cc(C(=O)NC3CCCC3)ccc2c1=O	i
O=[N+]([O-])c1nn(-c2ccccc2)[n+]([O-])c1N1CCCC1	i
Cc1ccc(N2C(=O)CC(Sc3ncn[nH]3)C2=O)cc1C (centres undefined)	36.0%*
Cc1ccccc1CC1SC(=Nc2ccccc2)NC1=O (centres undefined)	i
COc1ccc(OC)c(NC(=O)C2CCN(c3ccc(-c4cccs4)nn3)CC2)c1	i
Cc1ccc(S(=O)(=O)Nc2ccc3oc4c(c3c2)CC(C)CC4)cc1 (centres undefined)	i
CC(C)CCNS(=O)(=O)c1ccc2c(c1)C(=O)c1cc(S(=O)(=O)NCCC(C)C)ccc1-2	36.0%*
CN(C)CCOC(=O)c1ccc2c(c1)OCCO2	i
O=C(CCC(=O)NC1CCCCCC1)NC1CCCCCC1	i
Cc1ccc(S(=O)(=O)Cc2noc([C@@H]3C[C@@H](O)CN3Cc3ccccc3[N+](=O)[O-])n2)cc1	31.0%*
COc1c(Cl)cc(Cl)cc1/C=C1\N=C(c2ccccc2)OC1=O	i
COc1cccc(NC(=O)c2ccc(=O)n(Cc3ccc(F)cc3)c2)c1	i
N#Cc1c(NC(=O)COc2cccc3ccccc23)sc2c1CCCC2	i
CN(CCCC(=O)O)c1nc(-c2cccc([N+](=O)[O-])c2)cs1	i
COc1ccc2cc3cc(C(=O)NCCN4CCOCC4)oc3nc2c1	i
O=C(NCCC1=CCCCC1)c1ccc2c(c1)N(Cc1ccccc1F)C(=O)CS2	i
CC(C)OCC1CC(CCC(=O)Nc2ccc([N+](=O)[O-])cc2)C(=O)O1 (centres undefined)	i
O=c1/c(=C/c2ccccc2F)sc2nc3ccccc3n12	i
Clc1ccc2nc(-c3ccco3)c(Nc3ccccc3)n2c1	i
SMILES	ST2 inh
CCCCN(CCCC)S(=O)(=O)c1cccc2nonc12	31.0%*
COc1ccccc1NCc1cccs1	32.0%*
O=S(=O)(NS(=O)(=O)c1ccccc1)c1ccccc1	i
Cc1onc(-c2c(Cl)cccc2Cl)c1C(=O)N1CCCC(C)C1 (centres undefined)	i
CN(C(=O)c1cccs1)C(Cc1ccccc1)C1CCN(C(=O)C2=CCCC2)CC1 (centres undefined)	i
O=C(CCC1CCN(C(=O)C2(N3CCCC3)CCCC2)CC1)Nc1ccccc1	i
CSc1ccc(-c2nc(CSCC(=O)N3CCN(Cc4ccccc4)CC3)c(C)o2)cc1	i
Cn1c(=O)c2nc(-c3ccc(F)cc3)oc2c2ccccc21	i
COc1ccc(C(=O)Nc2ccc(Cl)c(-c3nc4ncccc4o3)c2)cc1OC	i
O=C(Nc1ccc(Cl)cc1[N+](=O)[O-])c1cccs1	33.0%*
O=C(CN1C(=O)/C(=C/c2ccccc2F)Sc2ccccc21)NC1CCCCCC1	i
COc1ccc(NCc2ccc([N+](=O)[O-])s2)cc1OC	45.0%*
COc1ccc(C=Nc2sc3c(c2C#N)CCC(C)C3)cc1OC (centres undefined)	39.0%*
COc1ccc(CNC(=O)c2ccc(CN3CCc4ccccc4C3)cc2)cc1	i
O=C(NCC1COc2ccccc2O1)c1cc(-c2ccncc2)nc2ccccc12 (centres undefined)	i
CCOc1ccc(-c2nc3s/c(=C\c4ccc(OC)cc4OC)c(=O)n3n2)cc1	i
CN1C[C@@H](NS(=O)(=O)c2ccccc2)C[C@H]1c1nc(-c2ccc(Cl)cc2)no1	i
O=C1CC(c2ccc(F)cc2)c2cc3c(cc2N1)OCCO3 (centres undefined)	i
CN(C)c1ccc(Nc2c([N+](=O)[O-])cc([N+](=O)[O-])c3cccnc23)cc1	95.0%*
Cc1ccnc(NCCNCC(=O)Nc2cnccn2)c1	i
CCOc1ccc(S(=O)(=O)N2CCSC2c2ccccc2OC)cc1 (centres undefined)	i
Cc1c(C(=O)N2CCCC2)oc2ccc(S(=O)(=O)N3CCOCC3)cc12	i
C=C1c2cc(OCC)ccc2NC(=O)N1c1ccccc1	i
c1csc(C2=NN3C(C2)c2ccccc2OC32CCCC2)c1 (centres undefined)	i
CC(C)(C)C(=O)Nc1nc(-c2ccc(Br)cc2)cs1	i
Cc1c(NC(=O)c2cncc(Br)c2)cccc1-c1nc2ccccc2s1	i
